Records with an inconclusive call do not appear. The source made the active and inactive calls. How the source made its calls, unless noted: active means hit-call score of the fitted dose curve at least 0.9, where 1 is the maximum; inactive means score below 0.9.

Read-out in test [1]: Macrophage colony-stimulating factor (MCSF), CSF1 (gene 1435)
In words: BSK_LPS_MCSF: BioMAP Diversity Plus: LPS Assay for Macrophage colony-stimulating factor (MCSF) Biomarker Activity (AID 2283083). Conditions: primary human HUVEC with PBMC; actives raise or lower the signal. The essentials:
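HUVEC–PBMC co-culture, M-CSF measured by ELISA 24 h after chemical dosing. Fitted in both directions relative to DMSO as negative control; overt cytotoxicity assessed by SRB total-protein staining in parallel cultures.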

Read-out in test [2]: Tissue Factor, F3 (gene 2152)
The experiment in a line: BSK_LPS_TissueFactor: BioMAP Diversity Plus: LPS Assay for Tissue Factor Biomarker Activity (AID 2283084). Conditions: primary human HUVEC with PBMC; actives raise or lower the signal. In outline: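 Human umbilical vein endothelial cells co-cultured with PBMC were dosed with compound. Cell-surface CD142 was measured by ELISA 24 h later. Activity was fitted bidirectionally against DMSO, with SRB total-protein staining in parallel cultures for cytotoxicity.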

Read-out in test [3]: Tumor necrosis factor (Homo sapiens) (UniProt P01375)
The experiment in a line: BSK_LPS_TNFa: BioMAP Diversity Plus: LPS Assay for Tumour Necrosis Factor alpha (TNFa) Biomarker Activity (AID 2283085). Conditions: primary human HUVEC with PBMC; actives raise or lower the signal. The essentials: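 Human umbilical vein endothelial cells co-cultured with PBMC and stimulated with LPS. TNFa was measured by ELISA 24 h after chemical dosing, fitted bidirectionally relative to DMSO.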

Read-out in test [4]: Vascular cell adhesion molecule 1 (VCAM1), VCAM1 (gene 7412)
The experiment in a line: BSK_LPS_VCAM1: BioMAP Diversity Plus: LPS Assay for Vascular cell adhesion molecule 1 (VCAM1) Biomarker Activity (AID 2283086). The note with it: primary human HUVEC with PBMC; actives raise or lower the signal. The essentials:
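Human umbilical vein endothelial cells co-cultured with PBMC and stimulated with LPS; VCAM-1 measured by ELISA 24 h after dosing. Bidirectional curve fitting against DMSO baseline; cytotoxicity tracked in parallel by SRB total-protein staining.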

Read-out in test [5]: CD38, CD38 (gene 952)
In words: BSK_SAg_CD38: BioMAP Diversity Plus: SAg Assay for CD38 Biomarker Activity (AID 2283087). Conditions: primary human HUVEC with PBMC; actives raise or lower the signal. In outline:
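Human HUVEC plus PBMC co-culture stimulated with superantigen; CD38 measured by ELISA 24 h after chemical dosing. Fluorescence read-out, bidirectional fit against DMSO; cytotoxicity tracked in parallel by SRB and Alamar Blue.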

Read-out in test [6]: CD40, CD40 (gene 958)
In words: BSK_SAg_CD40: BioMAP Diversity Plus: SAg Assay for CD40 Biomarker Activity (AID 2283088). The note with it: primary human HUVEC with PBMC; actives raise or lower the signal. The essentials: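 HUVEC plus PBMC co-culture, superantigen-activated, with CD40 read by ELISA 24 h after dosing. Curves fitted in both directions against DMSO. Overt cytotoxicity checked by parallel SRB total-protein staining.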

Read-out in test [7]: CD69, CD69 (gene 969)
In words: BSK_SAg_CD69: BioMAP Diversity Plus: SAg Assay for CD69 Biomarker Activity (AID 2283089).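 On AC50: cell surface CD69 protein quantified by ELISA with fluorescence detection.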 The note with it: primary human HUVEC with PBMC; actives raise or lower the signal. In outline:
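Endothelial/PBMC co-culture; chemical added; 24 h incubation; CD69 ELISA with fluorescence detection; bidirectional fit vs DMSO.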

Read-out in test [8]: Monocyte Chemoattractant Protein-1 (MCP1), CCL2 (gene 6347)
In words: BSK_SAg_MCP1: BioMAP Diversity Plus: SAg Assay for Monocyte Chemoattractant Protein-1 (MCP1) Biomarker Activity (AID 2283090). The note with it: primary human HUVEC with PBMC; actives raise or lower the signal. The essentials:
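MCP-1 levels in the endothelial–PBMC SAg co-culture were quantified by ELISA at 24 h post-dosing; both increases and decreases versus DMSO scored. Cytotoxicity monitored by SRB total protein in parallel cultures.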

Read-out in test [9]: E-selectin (Homo sapiens) (UniProt P16581)
The experiment in a line: BSK_SAg_Eselectin: BioMAP Diversity Plus: SAg Assay for Eselectin Biomarker Activity (AID 2283091). The note with it: primary human HUVEC with PBMC; actives raise or lower the signal. In outline:
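Human umbilical vein endothelial cells co-cultured with peripheral blood mononuclear cells, SAg system. E-selectin is measured by ELISA 24 h after dosing and fitted bidirectionally against DMSO. Cytotoxicity is checked by SRB staining of parallel cultures.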

Test [10] is described as follows: BSK_SAg_PBMCCytotoxicity: PBMC Cytotoxicity Assessment in the BioMAP Diversity Plus: SAg Assay (AID 2283093).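 Further: PBMC viability measured as Alamar Blue reduction fluorescence at 546/580 nm; fitted both ways against DMSO so a hit may be loss or gain of signal.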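 On AC50: PBMC superantigen activated with SEB plus TSST-1 one hour after compound addition.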 The note with it: primary human HUVEC with PBMC. The essentials: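 Human umbilical vein endothelial cells co-cultured with PBMC; PBMC (75,000/well) pre-treated with compound 1 h, then activated with SEB and TSST-1 (20 ng/mL final each) for 90 h. Alamar Blue added 6 h, fluorescence 546/580 nm; bidirectional fit versus DMSO.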

Read-out in test [11]: Interleukin-8 (IL8), CXCL8 (gene 3576)
The experiment in a line: BSK_SAg_IL8: BioMAP Diversity Plus: SAg Assay for Interleukin-8 (IL8) Biomarker Activity (AID 2283094). The note with it: primary human HUVEC with PBMC; actives raise or lower the signal. In outline: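 Human umbilical vein endothelial cells co-cultured with PBMC, stimulated with superantigen; IL-8 measured by ELISA 24 h after chemical dosing. Bidirectional fitting versus DMSO; SRB staining in parallel cultures tracks cytotoxicity.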

A short description of test [12]: BSK_SAg_Proliferation: Cell Proliferation Assessment in the BioMAP Diversity Plus: SAg Assay (AID 2283095). Conditions: primary human HUVEC with PBMC. The essentials: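 Human umbilical vein endothelial cells co-cultured with PBMC; sulforhodamine B total-protein staining (0.1% SRB after 10% TCA fixation, absorbance 560 nm) at 96 h in sub-confluent culture. Fitted bidirectionally against DMSO.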

Test [13] is described as follows: BSK_SAg_SRB: Viability Assessment in the BioMAP Diversity Plus: SAg Assay (AID 2283096).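 Further: cells read one day after compound addition; hits may be either gain or loss of signal compared with DMSO.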 Conditions: primary human HUVEC with PBMC. In outline:
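Endothelial/PBMC primary human co-culture; compound 24 h; fix 10% TCA, stain 0.1% SRB, A560; protein content as cytotoxicity proxy; bidirectional curve fit, DMSO = baseline.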

Test [14] addresses human CYP2A6, CYP2A6 (gene 1548) (UniProt P11509). In words: NVS_ADME_hCYP2A6: NovaScreen (NVS) CYP450-related Enzyme Activity (ADME) Assay for human CYP2A6 (AID 2283099; active means hit-call score of the fitted dose curve at least 0.9, where 1 is the maximum). In outline:
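Recombinant human CYP2A6 expressed in insect cells, cell-free; fluorogenic substrate turnover read by fluorescence intensity 0.5 h after dosing. Primary screen 10 uM in duplicate, then concentration-response up to 20 uM; acetonitrile as negative control.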

Read-out in test [15]: Monokine induced gamma interferon (MIG), CXCL9 (gene 4283)
The experiment in a line: BSK_SAg_MIG: BioMAP Diversity Plus: SAg Assay for Monokine induced gamma interferon (MIG) Biomarker Activity (AID 2283092). Conditions: primary human HUVEC with PBMC; actives raise or lower the signal. In outline: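 Measures CXCL9 protein by ELISA in a human vascular primary-cell co-culture (umbilical vein endothelium with PBMC) 24 h after chemical addition. Activity is scored up or down from the DMSO control.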

The target of test [16] is human CYP1A1, CYP1A1 (gene 1543) (UniProt P04798). In words: NVS_ADME_hCYP1A1: NovaScreen (NVS) CYP450-related Enzyme Activity (ADME) Assay for human CYP1A1 (AID 2283100; active means hit-call score of the fitted dose curve at least 0.9, where 1 is the maximum). The essentials:
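Recombinant CYP1A1 with a fluorogenic substrate, cell-free, read 1 h after dosing; acetonitrile as negative control. Single-concentration screen at 10 uM in duplicate, then concentration-response up to 20 uM for chemicals meeting ~30% inhibition threshold.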

The target of test [17] is human CYP2B6, CYP2B6 (gene 1555) (UniProt P20813). The experiment in a line: NVS_ADME_hCYP2B6: NovaScreen (NVS) CYP450-related Enzyme Activity (ADME) Assay for human CYP2B6 (AID 2283101; active means hit-call score of the fitted dose curve at least 0.9, where 1 is the maximum). In outline:
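Recombinant protein, specific fluorescent substrate, read at 1 h post-dosing. Primary: single 10 uM, duplicate; follow-up: concentration series. Activity = signal loss vs acetonitrile baseline, with positive and negative controls on every plate.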

The target in test [18] is human CYP2D6, CYP2D6 (gene 1565) (UniProt P10635). The experiment in a line: NVS_ADME_hCYP2D6: NovaScreen (NVS) CYP450-related Enzyme Activity (ADME) Assay for human CYP2D6 (AID 2283107; active means hit-call score of the fitted dose curve at least 0.9, where 1 is the maximum). In outline: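 Cell-free assay using recombinant human CYP2D6 expressed in insect cells, with a fluorogenic substrate read after 1 h. Primary screen in duplicate at 10 uM; actives followed up in concentration series. Loss of signal fitted relative to acetonitrile.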
Chain of human CYP2D6, CYP2D6 (gene 1565) (P10635 whole entry, looked up): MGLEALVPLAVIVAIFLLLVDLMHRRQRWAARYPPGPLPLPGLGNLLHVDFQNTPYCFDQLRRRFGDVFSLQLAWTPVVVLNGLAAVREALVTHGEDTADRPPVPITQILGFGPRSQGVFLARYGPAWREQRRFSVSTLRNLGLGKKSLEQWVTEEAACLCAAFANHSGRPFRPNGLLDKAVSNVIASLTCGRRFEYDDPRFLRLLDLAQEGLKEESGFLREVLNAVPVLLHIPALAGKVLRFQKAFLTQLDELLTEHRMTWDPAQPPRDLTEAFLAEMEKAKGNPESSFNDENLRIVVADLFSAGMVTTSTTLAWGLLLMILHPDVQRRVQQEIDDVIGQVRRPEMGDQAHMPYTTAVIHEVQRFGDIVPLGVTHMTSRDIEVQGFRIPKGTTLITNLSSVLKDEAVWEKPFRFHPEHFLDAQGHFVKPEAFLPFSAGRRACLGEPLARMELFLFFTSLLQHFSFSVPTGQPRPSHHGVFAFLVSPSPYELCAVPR

Chain of Tumor necrosis factor (Homo sapiens) (P01375 whole entry, looked up): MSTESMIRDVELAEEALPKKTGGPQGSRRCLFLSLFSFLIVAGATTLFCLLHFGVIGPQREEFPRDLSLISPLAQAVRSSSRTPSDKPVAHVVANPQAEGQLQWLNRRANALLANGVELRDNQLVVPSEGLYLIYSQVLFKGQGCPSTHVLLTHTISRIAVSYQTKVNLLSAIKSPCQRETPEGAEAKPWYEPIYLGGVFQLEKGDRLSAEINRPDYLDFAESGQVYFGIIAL
Chain of E-selectin (Homo sapiens) (P16581 whole entry, looked up): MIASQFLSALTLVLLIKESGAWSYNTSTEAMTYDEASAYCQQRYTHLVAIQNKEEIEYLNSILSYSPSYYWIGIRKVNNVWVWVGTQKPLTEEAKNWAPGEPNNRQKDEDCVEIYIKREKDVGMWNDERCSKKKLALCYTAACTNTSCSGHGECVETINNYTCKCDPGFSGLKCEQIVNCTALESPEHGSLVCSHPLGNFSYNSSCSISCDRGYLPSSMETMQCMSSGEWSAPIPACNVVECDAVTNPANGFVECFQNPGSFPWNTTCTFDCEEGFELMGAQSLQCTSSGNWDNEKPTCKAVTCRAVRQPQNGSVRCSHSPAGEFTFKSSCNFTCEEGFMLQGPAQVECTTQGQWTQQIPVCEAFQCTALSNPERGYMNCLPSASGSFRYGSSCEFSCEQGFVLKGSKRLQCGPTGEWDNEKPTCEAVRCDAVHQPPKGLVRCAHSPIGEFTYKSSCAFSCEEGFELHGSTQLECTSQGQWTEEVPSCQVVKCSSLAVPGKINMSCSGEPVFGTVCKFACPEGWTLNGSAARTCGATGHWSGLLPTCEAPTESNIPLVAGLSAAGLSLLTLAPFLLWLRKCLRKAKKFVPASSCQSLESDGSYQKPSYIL
Chain of human CYP2A6, CYP2A6 (gene 1548) (P11509 whole entry, looked up): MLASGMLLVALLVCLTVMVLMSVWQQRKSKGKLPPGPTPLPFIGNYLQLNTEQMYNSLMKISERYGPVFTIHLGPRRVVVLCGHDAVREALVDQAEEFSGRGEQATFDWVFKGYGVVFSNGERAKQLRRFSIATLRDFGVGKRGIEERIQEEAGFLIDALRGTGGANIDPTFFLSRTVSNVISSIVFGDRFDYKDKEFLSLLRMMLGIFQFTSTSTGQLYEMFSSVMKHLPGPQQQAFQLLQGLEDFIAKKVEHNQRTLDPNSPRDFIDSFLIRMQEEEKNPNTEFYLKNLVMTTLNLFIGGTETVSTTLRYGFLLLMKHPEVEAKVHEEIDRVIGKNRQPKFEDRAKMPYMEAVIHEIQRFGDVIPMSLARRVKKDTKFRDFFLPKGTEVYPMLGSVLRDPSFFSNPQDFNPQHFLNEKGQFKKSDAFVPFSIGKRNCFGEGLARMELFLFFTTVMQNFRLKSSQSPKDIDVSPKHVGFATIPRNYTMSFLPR
Chain of human CYP2B6, CYP2B6 (gene 1555) (P20813 whole entry, looked up): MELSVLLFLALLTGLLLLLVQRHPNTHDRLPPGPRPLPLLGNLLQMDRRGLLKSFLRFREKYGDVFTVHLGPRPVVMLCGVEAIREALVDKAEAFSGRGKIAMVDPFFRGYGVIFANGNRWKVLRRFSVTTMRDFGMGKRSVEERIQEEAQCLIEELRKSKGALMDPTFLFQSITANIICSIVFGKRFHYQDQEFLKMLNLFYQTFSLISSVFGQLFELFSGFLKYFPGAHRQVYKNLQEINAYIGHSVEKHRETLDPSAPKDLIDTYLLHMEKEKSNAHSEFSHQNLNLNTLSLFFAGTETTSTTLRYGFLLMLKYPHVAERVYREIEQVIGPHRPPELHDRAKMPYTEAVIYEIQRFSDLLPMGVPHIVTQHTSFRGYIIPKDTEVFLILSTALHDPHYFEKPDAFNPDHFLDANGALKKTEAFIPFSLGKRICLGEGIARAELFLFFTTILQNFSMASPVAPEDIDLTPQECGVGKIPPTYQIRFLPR
Chain of human CYP1A1, CYP1A1 (gene 1543) (P04798 whole entry, looked up): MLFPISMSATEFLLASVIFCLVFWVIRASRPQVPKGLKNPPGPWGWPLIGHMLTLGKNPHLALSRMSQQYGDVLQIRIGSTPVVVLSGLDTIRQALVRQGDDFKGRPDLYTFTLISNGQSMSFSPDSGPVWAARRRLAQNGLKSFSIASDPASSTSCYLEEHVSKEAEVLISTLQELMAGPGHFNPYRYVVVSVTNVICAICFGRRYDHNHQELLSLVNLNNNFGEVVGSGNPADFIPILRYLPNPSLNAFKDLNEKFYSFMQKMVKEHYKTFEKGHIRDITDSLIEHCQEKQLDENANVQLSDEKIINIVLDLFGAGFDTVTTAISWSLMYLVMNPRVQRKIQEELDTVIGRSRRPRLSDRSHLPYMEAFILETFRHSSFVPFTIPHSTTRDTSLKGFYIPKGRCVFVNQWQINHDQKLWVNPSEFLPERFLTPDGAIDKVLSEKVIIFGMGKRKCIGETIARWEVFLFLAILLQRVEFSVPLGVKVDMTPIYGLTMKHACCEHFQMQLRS

In the case of `Nc1nc2ncc(CNc3ccc(C(=O)N[C@@H](CCC(=O)O)C(=O)O)cc3)nc2c(=O)[nH]1`, the result in test [1], in test [2], in test [3], in [4], in [5] and in [6] was inactive. The outcome in [7], in test [8], in test [9], in test [10], in test [11] and in test [12] was inactive. The outcome in test [13] and in test [14] was inactive.

Turning to `CCCCCCCCO`, the outcome in test [1], in test [2], in test [3], in test [4], in [5] and in [6] was inactive. Also, the outcome in test [7], in test [8], in test [9], in [10], in test [11] and in test [12] was inactive. For the same compound, the outcome in test [13] was inactive.

Consider `CC(=O)OC[C@H]1O[C@@](COC(C)=O)(O[C@H]2O[C@H](COC(C)=O)[C@@H](OC(C)=O)[C@H](OC(C)=O)[C@H]2OC(C)=O)[C@@H](OC(C)=O)[C@@H]1OC(C)=O`, for which the result in [1], in [2], in [3], in test [4], in test [5] and in test [6] was inactive. The outcome in test [7], in test [8], in test [9], in test [10], in [11] and in test [12] was inactive. The result in test [13] was inactive.

Take `O=C(O)c1cccc(N(Cc2cccnc2)c2ccc(OC(F)F)c(OC(F)F)c2)c1`: the outcome in test [1], in test [15], in test [10] and in test [13] was inactive. The AC50 in test [2] is 9.14 µM (active); in [3], 1.95 µM (active); in test [4], 15.9 µM (active); in test [6] it was 13.7 µM (active); in test [7] it was 4.01 µM (active); in test [8], 6.77 µM (active). Besides, the results for the AC50 in test [9], in [11] and in [12] were 1.81 µM (active), 2.31 µM (active) and 7.83 µM (active), respectively.

Turning to `CC(=O)OCCC(C)C`, the outcome in test [1], in [2], in test [3], in test [4], in test [5] and in [6] was inactive. Further, the result in test [7], in [8], in test [9], in [10], in test [11] and in [12] was inactive. Besides, the result in test [13], in test [16], in [17] and in test [18] was inactive.

For `CC[C@H](C)C(=O)O[C@H]1C[C@@H](C)C=C2C=C[C@H](C)[C@H](CC[C@@H]3C[C@@H](O)CC(=O)O3)[C@H]21`, the AC50 is 34 µM (active) in [1]; 33.5 µM (active) in test [3]; 30.8 µM (active) in [4]; 29.8 µM (active) in test [5]; 12.5 µM (active) in test [6]; 13.8 µM (active) in test [7]. In addition, the AC50 in test [8] was 33.7 µM (active); in [10], 21.7 µM (active); in test [11] it was 0.147 µM (active); in test [12], 4.5 µM (active); in test [13], 3.95 µM (active). Also, the result in test [2] was inactive.

With `CCCCCCCCCCCCc1ccccc1`, the result in test [1], in test [2], in test [3], in [4], in [5] and in test [7] was inactive. Further, the outcome in [8], in [9], in [10], in test [11], in test [12] and in [13] was inactive. Moreover, the AC50 in [6] was 31.8 µM (active).

Consider `CCCC(=O)OCC`, for which the result in test [1], in test [2], in [3], in [4], in test [5] and in test [6] was inactive. Moreover, the result in test [7], in test [8], in [9], in [10], in test [11] and in [12] was inactive. For the same compound, the outcome in test [13] was inactive.

`COCCOCCOCCOC`: the outcome in [1], in test [2], in test [3], in [4], in [5] and in test [6] was inactive. Further, the outcome in [7], in [8], in test [9], in test [10], in test [11] and in [12] was inactive. Besides, in test [13], the outcome was inactive.

What is called AC50 is the concentration at which the activity in the assay is half-maximal.
